Bioassay records from PubChem.
FLuc inh: Photinus pyralis luciferase inhibition | purified P. pyralis luciferase, luminescence, biochemical | AID 1347043 | 2.5% of 76,000 active | P08659 | Potency, µM (top dose mostly 115 µM), hits mostly inhibitors; further: on the % scale 0 is the no-effect control and ±100 the full control effect; nearly all actives have a fitted effect of over 65% in size
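FLuc 10nM, D-luciferin 10uM, ATP 10uM, Mg acetate 10mM, Tris acetate pH 7.5, Tween/BSA; cpd qHTS; enzyme added last; CCD luminescence.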
GPT2 inhibitor: GPT2 alanine aminotransferase inhibition; 0.25% of 100,000 active; Q8TD30; Potency, µM (highest dose often 57.7 µM), without a hit: at the highest dose activity change, negative = inhibition, hits mostly inhibitors; Recombinant GPT2, coupled pyruvate oxidase/HRP Amplex Red fluorescence; further: on the % scale 0 is the no-effect control and ±100 the full control effect; nearly all actives have a fitted effect of over 60% in size
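Fluorescence read-out: pyruvate from GPT2 turnover coupled to pyruvate oxidase, HRP and Amplex Red (0.2mM ThPP, 0.2U/mL PO and HRP, 50uM Amplex final). Substrates 250uM a-KG, 2mM L-alanine; enzyme 10ng/uL; 30 min RT.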
3T3 cytotox: kills NIH 3T3 cells | NIH 3T3 viability, CellTiter-Glo ATP luminescence, 48-72 h | 4.3% of 94,000 active | AID 1345082 | Potency, µM (top dose mostly 96.7 µM), for inactives: at the highest dose activity change, negative = cytotoxicity, usual class: inhibitors; further: on the % scale 0 is the no-effect control and ±100 the full control effect; nearly all actives have a fitted effect of over 55% in size
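Viability of NIH 3T3 cells after 48 or 72 hr compound treatment at 37 °C was assessed by CellTiter-Glo, with luminescence imaged following a 10 min room-temperature step.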
hNpr1 antagonist: human Npr1 receptor antagonism; 1.6% of 76,000 active; P16066; AID 1347048; HEK293 hNpr1 GloSensor cGMP, ANP-stimulated luminescence; Potency, µM (highest dose often 46.3 µM), inactives show at the top dose activity change, negative = inhibition, most hits filed as inhibitors; calls by dose curve; further: on the % scale 0 is the no-effect control and ±100 the full control effect; nearly all actives have a fitted effect of over 60% in size
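HEK293 cells stably expressing human Npr1 and cGMP GloSensor pGS-40F, loaded 2 h with 2% GloSensor reagent, given compound 30 min at room temperature. Luminescence read before and 20 min after 0.1 nM hNppA.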
HEK cytotox: kills HEK 293 cells; Potency, µM (series often up to 115 µM), inactives show top-dose activity change, negative = cytotoxicity, most hits filed as inhibitors; 6.6% of 94,000 active; HEK 293 viability, ATP luminescence (CellTiter-Glo), 48-72 h; AID 1345083; further: on the % scale 0 is the no-effect control and ±100 the full control effect; nearly all actives have a fitted effect of over 60% in size
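CellTiter-Glo luminescence (cellular ATP) was read after 48 or 72 hr of compound exposure at 37 degree Celsius. Cells were HEK 293 plated at 250 cells/well.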
NPR1 antag cnf: confirmation of human Npr1 natriuretic peptide receptor antagonists; HEK293 hNpr1 cGMP GloSensor luminescence, ANP-stimulated; 76% of 1,400 active; shares compounds with hNpr1 antagonist; AID 1347044; Potency, µM (titrated, usually from 57.6 µM), for the others: top-dose activity change, negative = inhibition, most hits filed as inhibitors; calls by dose curve; further: nearly all actives have a fitted effect of over 70% in size
Npr2 selectivity: hNpr2 antagonism, selectivity versus Npr1; 67% of 1,400 active; Potency, µM (highest dose often 57.6 µM), for the others: at the highest dose activity change, negative = inhibition, actives largely listed as inhibitors; HEK293 hNpr2 GloSensor cGMP luminescence, CNP-stimulated; shares compounds with hNpr1 antagonist; calls by dose curve; further: nearly all actives have a fitted effect of over 70% in size
FLuc inh counter: FLuc enzyme inhibition, Npr1 counter-screen. Potency, µM (series often up to 57.6 µM), for the others: top-dose activity change, negative = inhibition, actives largely listed as inhibitors. purified FLuc enzyme, luminescence, Km substrate. shares compounds with hNpr1 antagonist. 0.7% of 1,400 active; further: 0% is about no effect
GloSensor cGMP: control cell line activity, Npr1 antagonist counter-screen; shares compounds with hNpr1 antagonist; 69% of 1,400 active; Potency, µM (titrated, usually from 57.6 µM), for the others: at the top dose activity change, negative = inhibition, hits mostly inhibitors; HEK293 GloSensor cGMP, SNP-stimulated, luminescence; AID 1347051; calls by dose curve; further: on the % scale 0 is the no-effect control and ±100 the full control effect; nearly all actives have a fitted effect of over 70% in size
Numbers without * were called inactive; i = inactive; u = inconclusive; x = no result shown; ! = not active in a repeat; [ ] = dose if it differs, or a comment. Rows were chosen to be rich in hits. Some 10% of all compounds tested hit in one or more screens of this group. Unless noted, the call rests on the fitted dose curve; in most records, active means well fitted curve in the direction sought with a large enough effect; inconclusive means small, poorly fitted or top-dose-only effect, or another doubt; inactive means no such curve, though single readings can be large; an effect the other way counts as inactive or inconclusive. Potency means the concentration at half of the fitted maximal effect.

SMILES	FLuc inh	GPT2 inhibitor	3T3 cytotox	hNpr1 antagonist	HEK cytotox	NPR1 antag cnf	Npr2 selectivity	FLuc inh counter	GloSensor cGMP
COc1ccccc1C(=O)N1CCN(C(=O)c2nnn3c2COC(c2ccc(C)cc2)C3)CC1 (stereo unspecified)	i	u	u	u	u	u	-28%	1%	u
COc1ccccc1NC(=O)Cn1c(N2CCc3ccccc3C2)nc(C)cc1=O	i	i	u	-23%	u	-23%	-14%	-3%	-10%
COc1ccccc1CNC(=O)C1CCN(Cc2ccccc2-c2cccnc2)CC1	x	0%	u	x	u	x	x	x	x
O=C(c1cn2cc(-c3ccccc3)sc2n1)N1CCCCC1	x	u	-33%[138 µM]	x	u	x	x	x	x
O=C(c1ccc(Cl)nc1)N1CCCC(C(=O)N2CCCC(c3nc4ccncc4[nH]3)C2)C1 (stereo unspecified)	x	i	-12%	x	3%	x	x	x	x
COc1ccc(Cc2nc3nccc(-c4ccc5c(c4)OCCCO5)n3n2)cc1	i	2%	u	0%	u	x	x	x	x
O=C(c1ccnc2ccccc12)N1CCC2(CC1)Nc1ccccc1NC2=O	i	u	-46%	u	u	22µM*	u	3%	27µM*
COc1ccc(CC(=O)NC2CCN(c3cc(-c4ccc(Cl)cc4)[nH]n3)CC2)cc1OC	i	3%	u	18µM*	40µM*	24µM*	22µM*	-1%	24µM*
COc1cccc(-c2cccc(C(=O)N3CCN(C(=O)c4ccccc4)CC3)c2)c1	x	-10%	u	x	u	x	x	x	x
COc1ccccc1-c1ccc(CN2CCCC(c3nc4ccc(C)cc4c(=O)[nH]3)C2)cc1 (stereo unspecified)	i	-15%	28µM*!	u	18µM*	u	u	2%	u
COc1ccc(Cn2c(=O)c(C(=O)NCc3ccc(C(F)(F)F)cc3)nc3cccnc32)cc1	x	i	u	x	u	x	x	x	x
CCCc1ccc(S(=O)(=O)NC2CCN(c3ccc(=O)n(CC4CC4)n3)CC2)cc1	i	u	u	10µM*	u	12µM*	15µM*	-1%	14µM*
O=C(c1cccc(Br)c1)N1CCN(c2cc(-c3ccc(Cl)cc3)[nH]n2)CC1	i	i	32µM*	u	40µM*	24µM*	u	-1%	u
O=C(C1COc2ccccc2O1)N1CCN(c2cc(-c3ccc(Cl)cc3)[nH]n2)CC1 (stereo unspecified)	i	i	u	u	45µM*	15µM*	22µM*	2%	14µM*
CCOc1ccc(C(=O)N2CCN(c3cc(-c4ccc(Cl)cc4)[nH]n3)CC2)cc1OCC	i	-15%	22µM*	2.2µM*	20µM*	7.7µM*	14µM*	-1%	9.7µM*
CCOc1ccccc1C(=O)N1CCc2[nH]nc(C(=O)NCCCc3ccccc3)c2C1	i	i	u	u	22µM*	24µM*	u	4%	19µM*
O=C(NCCc1ccccc1F)c1ccc2nnc(Cc3ccc(Cl)cc3)n2c1	x	i	u	x	u	x	x	x	x
CC(C)c1nc(-c2ccc(OC3CCN(C(=O)c4n[nH]c5ccccc45)C3)cc2)no1 (stereo unspecified)	i	0%	u	16µM*	28µM*	24µM*	24µM*	0%	19µM*
Cc1ccc(S(=O)(=O)N2CCc3c(C(=O)NCC(C)C)cccc32)cc1	i	i	u	u	u	u	u	0%	u
O=C(c1ccc2c(c1)OCO2)N1CCN(c2cc(-c3ccc(Cl)cc3)[nH]n2)CC1	i	-6%	u	u	u	24µM*	u	-11%	24µM*
O=C(c1cc(CN2CCOCC2)on1)N1CCC(c2nc(C3CCOCC3)no2)C1 (stereo unspecified)	i	-4%	-2%	-14%	6%	-2%	4%	5%	11%
COCCNc1nc2c(S(=O)(=O)c3ccc(C)c(C)c3)nnn2c2ccccc12	x	u	u	x	-30%	x	x	x	x
COc1cccc(CN(C)C(C)c2cccs2)c1 (stereo unspecified)	i	2%[88.5 µM]	-10%[138 µM]	0%[70.6 µM]	-27%[172 µM]	x	x	x	x
COc1ccc(C(=O)N2CCN(c3cc(-c4cccs4)[nH]n3)CC2)c(C)c1	i	i	u	11µM*	50µM*	19µM*	19µM*	0%	15µM*
COc1ccc(C(=O)N2CCN(c3cc(-c4ccc(Cl)cc4)[nH]n3)CC2)cc1F	i	i	u	11µM*	u	14µM*	19µM*	0%	11µM*
SMILES	FLuc inh	GPT2 inhibitor	3T3 cytotox	hNpr1 antagonist	HEK cytotox	NPR1 antag cnf	Npr2 selectivity	FLuc inh counter	GloSensor cGMP
Cc1cc(F)cc(CN2CCc3nc(C(=O)NCC4CC4)oc3CC2)c1	i	2%[88.5 µM]	u	22µM*	u	31µM*	28µM*	4%[86.2 µM]	28µM*
COc1ccc2oc(CNC(=O)c3cc(CC(C)C)nn3C)nc2c1	i	i	-31%	13µM*	u	17µM*	17µM*	4%	15µM*
O=C(c1ccccc1)N1CCN(c2nccc(Nc3ccccc3Cl)n2)CC1	x	-9%	u	x	u	x	x	x	x
COCCOCc1nc(C2CCN(C(=O)Nc3ccc(OC)c(F)c3)CC2)no1	i	i	-15%	-1%	-5%	x	x	x	x
COc1ccc(C(=O)NC2CCCN(c3cc(-c4ccc(Cl)cc4)[nH]n3)C2)c(C)c1 (stereo unspecified)	i	i	-28%	u	-29%	u	u	-2%	u
CC1=NS(=O)(=O)N(C)C=C1C(=O)OCc1nc(-c2ccccc2F)no1	i	i	-14%	u	-4%	u	u	-2%	u
O=C1c2ccccc2CN1C1CCN(Cc2ccc(C(F)(F)F)cc2)CC1	x	i	u	x	u	22µM*	24µM*	0%	19µM*
